Reference: PubChem BioAssay AID2289 (National Center for Advancing Translational Sciences (NCATS), 2010)
Out of some 340,000 compounds screened, about 3,300 (0.97%) were called active. Not shown: some 9% with an inconclusive outcome. Calls follow the shape of the dose curve; as a rule, active = well fitted inhibition curve with a large enough effect; inconclusive = small, poorly fitted or top-dose-only effect, or effect the other way; inactive = flat fitted curve, though single readings scatter. The list shows a part of the results.

Experiment: qHTS Assay for Modulators of miRNAs and/or Inhibitors of miR-21; also: nearly all actives have a fitted effect of over 55% in size
Settings: HeLa miR-21-FLuc reporter, luciferase luminescence, 48 h; actives lower the signal
How it was run: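 HeLa cells endogenously expressing miR-21, stably carrying CMV-driven firefly luciferase with a downstream miR-21 binding site, 2000 cells/well. Titrations up to approximately 40 uM, 48 hours; luciferase luminescence read.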
Potency is read from the fitted curve at half-maximal effect.

Potency, active:
C/C(=N\OCc1cccc(C(=O)O)c1)c1ccc(Cl)cc1 0.0414 µM
COc1ccc(C(=O)N=c2sc3c(C)ccc(OC)c3n2C)cc1 0.185 µM
COCCCNC(=O)COc1ccc(Br)cc1Cl 10.4 µM
Cc1cc(C)c(C#N)c(SCC(=O)Nc2nonc2N)n1 14.7 µM
Clc1ccc(OCc2cn3ccccc3n2)c2ncccc12 6.56 µM
O=C(N/N=C/c1cn(-c2ccccc2)nc1-c1cc2ccccc2o1)c1ccccc1Br 0.927 µM
CC(C)c1ccc(/C=N/Nc2ccc(C(=O)O)cc2)cc1 0.0465 µM
CCN(Cc1ccccc1)c1ccc(N=Nc2nn(C)c(C)c2[N+](=O)[O-])cc1 18.5 µM
CNC(=O)c1ccc2nc(CCc3ccccc3)oc2c1 5.85 µM
COc1ccc(-c2csc(N3C(=O)CNC3=S)n2)cc1 0.0585 µM
COc1ccc2c(c1)O[C@H](c1ccc3c(c1)OCO3)[C@@H](O)C2=O 11.7 µM
O=[N+]([O-])c1ccccc1CSc1nc2ccccc2o1 14.7 µM
CC(C)N1CCC(=NNC(=O)c2cccs2)CC1 6.56 µM
CCC(=O)Nc1ccc2c(c1)ncn2-c1ccccc1 7.36 µM
CCCCC#Cc1ccc2c(c1)COc1c3ccccc3nn1-2 2.07 µM
CC(C)OC(=O)CSc1nc(N)c(C#N)cc1C#N 5.85 µM
Cc1cc(C(=O)Nc2cnc3ccccc3c2)ccc1[N+](=O)[O-] 0.736 µM
Cc1ccccc1OCc1nc2ccccc2c(=O)n1N 16.5 µM
N#Cc1nc(/C=C/c2ccccc2)oc1NCCCN1CCOCC1 10.4 µM
CCCCC12CN3CCN(CC(C3)/C1=N\NC(=O)c1ccccc1N)C2 9.27 µM
Cc1ccc(NC(=O)C2CCCN(c3ncccn3)C2)cc1C (stereo not given) 14.7 µM
CC(C)c1ccc(NC(=O)C2=NNC(=O)CC2)cc1 2.33 µM
C/C(=N\NC(=O)c1ccccc1)c1ccc(N2CCCCC2)cc1 6.56 µM
O=C(N/N=C\c1ccco1)Nc1cccc(Cl)c1 1.85 µM
O=c1[nH]c2ccccc2nc1/C=C/c1ccccc1 2.33 µM
c1ccc(CCc2nc3ccccc3[nH]2)cc1 9.27 µM
CCN(CC)S(=O)(=O)c1cc(C(=O)Oc2cccc(-c3cnc4ccccc4n3)c2)ccc1Br 1.85 µM
CC(=O)c1ccc(Oc2ncnc3c2oc2ccccc23)cc1 0.927 µM
O=C(O)c1cc(N/N=C/c2c(O)ccc3ccccc23)ccc1Cl 2.07 µM
COc1ccc(NC(=O)CSc2ccccc2)c([N+](=O)[O-])c1 7.36 µM
CN1CCN(/N=C/c2ccc(Cl)c(Cl)c2)CC1 7.36 µM
C=CCN1N=C(/C=C/c2ccc(OC)cc2)CCC1=O 14.7 µM
COC(=O)c1sc(-c2ccc(C(C)(C)C)cc2)cc1NC(=O)CCC(=O)O 5.21 µM
CC(=O)Nc1ccc(/C=N/Nc2nc3ccccc3s2)cc1 0.185 µM
COc1cc(/C=N/OCC(=O)Nc2cc(C)cc(C)c2)ccc1OCc1ccc(Cl)cc1 2.93 µM
S=C1c2ccccc2CN1c1ccccc1 9.27 µM
COc1ccc(N2C(=O)c3ccccc3NC2c2ccc(OC)c(Cn3nnc4ccccc43)c2)cc1 (stereo not given) 5.21 µM
Cc1ccccc1-c1nnc(Cc2ccccc2)o1 4.14 µM
COCCNc1oc(/C=C/c2ccccc2)nc1C#N 2.07 µM
CC(=O)c1sc(NC(=O)c2ccccc2F)nc1-c1ccccc1 3.29 µM
Cc1cccc(-n2ncc3c(N4CCC5(CC4)OCCO5)ncnc32)c1 1.85 µM
CC1CCC/C(=C\Nc2ccc(C(=O)O)cc2)C1=O (stereo not given) 0.585 µM
O=C(c1ccccc1)c1cnc(-c2ccc(Cl)cc2)s1 0.464 µM
CN(C)/C=C/C(=O)c1cnc(-c2cccc(Cl)c2)s1 18.5 µM
C/C(=N\NC(=O)COc1ccccc1F)c1cc2ccccc2o1 8.26 µM
Cc1ccsc1/C=C1\CCC(C2CCCC2)C1=O (stereo not given) 3.69 µM
COc1ccccc1C(=O)OCc1cc(=O)n2c(C)csc2n1 10.4 µM
Cc1ccc(NC(=O)/C(C#N)=C/c2ccc(C)o2)cc1 0.329 µM
Cc1cccnc1Nc1nc(-c2ccc(O)cc2O)cs1 5.21 µM
O=C(O)c1ccc(/C=N/Nc2cccc(C(F)(F)F)c2)cc1 7.36 µM
O=C(Nc1ccc(Br)cc1)c1ccc2ncsc2c1 1.47 µM
CC(C)C(=O)NC(=S)Nc1sc2c(c1C(N)=O)CCCC2 6.56 µM
CCOC(=O)c1ccc(Nc2cnc3ccccc3n2)cc1 1.47 µM
Cc1ccc(-n2nnc(-c3nsc(NC(=O)c4ccccc4)n3)c2C)cc1 5.21 µM
CCc1ccc(C(=O)CCC2CCCCC2=O)cc1 (stereo not given) 16.5 µM
O/N=C/c1cn(-c2ccc(Cl)cc2)nn1 13.1 µM
O=C(NCCC1=CCCCC1)c1cnc2n(c1=O)CCS2 6.56 µM
CSc1n[nH]c(-c2ccc(C(F)(F)F)cc2)n1 7.36 µM
COc1ccc(COc2ccc3c(C)cc(=O)oc3c2)cc1 2.33 µM
COc1ccc(NC(=O)n2ncc3c(C)cccc32)cc1OC 7.36 µM
Cc1ccnc(SCC(=O)N2CCc3ccccc32)n1 7.36 µM
C#CCNC(=O)/C=C/c1ccc(C)cc1 8.26 µM
ClC1(Cl)CC1CSc1nc2ccccc2[nH]1 (stereo not given) 14.7 µM
COc1ccc(Cn2c(C3CC3)nc3ccc(NC(C)=O)cc3c2=O)cc1 3.29 µM
Cc1ccc(OCC(=O)O/N=C(\N)c2ccccn2)cc1 3.29 µM
O=C(NCCN1CCOCC1)c1cc(-c2ccccc2)on1 18.5 µM
CC(=O)N1N=C(c2ccc(C)cc2)OC1c1ccc(C(C)C)cc1 (stereo not given) 3.29 µM
c1ccc(Cn2nc(-c3ccccc3)nc2-c2ccccc2)cc1 16.5 µM
CC1CCCN(c2ccc(C(=O)NCc3cccs3)cn2)C1 (stereo not given) 6.56 µM
C=CCOc1ccc2c(OC)c3ccoc3nc2c1OC 13.1 µM
Clc1ccccc1OCCn1nnc2ccccc21 13.1 µM
COCCNc1oc(-c2ccc(Cl)cc2)nc1C#N 9.27 µM
CC(C)(C)C(=O)Nc1ccc(C(=O)OC2CCCCC2)cc1 0.927 µM
CCOC(=O)c1c(C)c(C(=O)NCCc2ccccc2)c(C)n1C 11.7 µM
O=C(Nc1ccc(Br)cc1)C1Cc2ccccc2O/C1=N\O (stereo not given) 7.36 µM
Cc1ccc(/C(N)=N/OC(=O)c2ccc(Cl)cc2Cl)cc1 1.04 µM
CCCCNC(=O)N(C)c1nc2ccccc2s1 8.26 µM
Brc1ccccc1-c1nnc(SCc2nc3ccccc3s2)o1 8.26 µM
Nc1ccc2c(c1)sc1ccccc12 6.56 µM
Cc1cc(NC(=O)CSc2nc3c(cc2C#N)CCCC3)no1 1.47 µM
O=C(COC(=O)c1cc2ccccc2oc1=O)Nc1ccc(F)cc1F 6.56 µM
CCCCOc1ccc2c(c1)C(=O)c1cc(O)ccc1-2 5.85 µM
Brc1ccc2oc(-c3ccn[nH]3)cc2c1 2.93 µM
C#Cc1cccc(NC(=O)c2ccc(Cl)cc2Cl)c1 1.17 µM
O=C1CCn2nc(-c3ccc(Cl)cc3)cc2N1 6.56 µM
Cc1ccc2cc(NC(=O)Cc3ccccc3)ccc2n1 2.07 µM
COc1ccc(C(=O)OCCc2ccc(O)cc2)cc1 6.56 µM
CC1CCN(c2nc3ccc(C(=O)NCCCN4CCCCC4C)cc3s2)CC1 (stereo not given) 0.0656 µM
CCSc1ccccc1C(=O)Nc1ccc(-c2nc3ccccc3s2)c(O)c1 3.69 µM
CC(=O)c1ccc(NS(=O)(=O)c2cccc(C)c2)cc1 11.7 µM
CC1=NN(C(=O)c2ccoc2C)C(O)(C(F)(F)F)C1 (stereo not given) 10.4 µM
O=C(O)c1cccc(N/N=C/c2ccc(-c3ccccc3)cc2)c1 0.147 µM
COc1ccc(C2Nc3ccccc3C(=O)N2c2ccc(C)cc2)cc1Cn1nnc2ccccc21 (stereo not given) 6.56 µM
Cc1cccnc1Nc1nc(-c2ccc(O)c(O)c2)cs1 4.65 µM
Cc1[nH]c2ccccc2c1N=Nc1cccc(C(=O)O)c1 1.85 µM
COc1ccc(-c2coc3cc(O)cc(O)c3c2=O)cc1OC 13.1 µM
CCOc1ccc(N/C=C/C(=O)c2ccc(OC)c(OC)c2)cc1 9.27 µM
O=C(CC1Sc2ccccc2NC1=O)c1ccc(Br)cc1 (stereo not given) 8.26 µM
O=C(Nc1cccc2ccccc12)c1onc2c1CCCC2 5.85 µM
CCCCCCOC(=O)c1ccc(OC(=O)c2cccnc2)cc1 6.56 µM
CCOc1ccc(N=C/C=C/c2ccccc2)c(O)c1 3.29 µM
C#CC(C)(C)NC(=O)c1ccc(-c2ccccc2F)cc1 5.85 µM
COc1ccc2c(c1)-c1nc(NC(=O)c3ccco3)sc1CC2 13.1 µM
Oc1ccccc1CNc1cccc2cccnc12 18.5 µM
Cc1cc(N(C)C)ccc1N=Nc1ccc2ncccc2c1 1.65 µM
